About 890 (59%) of roughly 1,500 compounds were called active.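 Rule for the calls: active = inhibition of the choline-evoked signal at any tested dose together with a fitted dose-response curve; inactive = no inhibition at any dose or no curve.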 So high a share suggests a set chosen from earlier hits. These entries were drawn from the full list. Potency and affinity values are given separately.
molecular target: High affinity choline transporter 1 (Homo sapiens) (UniProt Q9GZV3); test: CHT inhibitors, dose response, cell-based, 5-point CRC, membrane potential dye (AID 504840); conditions: HEK293-CHT, choline-induced depolarization, CHT with LV-to-AA double alanine mutation; series mostly up to 37 µM; inhibition: at the top concentration;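 note: 0% = buffer-only response and 100% = EC90 choline response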
Sequence (Q9GZV3 whole entry, looked up): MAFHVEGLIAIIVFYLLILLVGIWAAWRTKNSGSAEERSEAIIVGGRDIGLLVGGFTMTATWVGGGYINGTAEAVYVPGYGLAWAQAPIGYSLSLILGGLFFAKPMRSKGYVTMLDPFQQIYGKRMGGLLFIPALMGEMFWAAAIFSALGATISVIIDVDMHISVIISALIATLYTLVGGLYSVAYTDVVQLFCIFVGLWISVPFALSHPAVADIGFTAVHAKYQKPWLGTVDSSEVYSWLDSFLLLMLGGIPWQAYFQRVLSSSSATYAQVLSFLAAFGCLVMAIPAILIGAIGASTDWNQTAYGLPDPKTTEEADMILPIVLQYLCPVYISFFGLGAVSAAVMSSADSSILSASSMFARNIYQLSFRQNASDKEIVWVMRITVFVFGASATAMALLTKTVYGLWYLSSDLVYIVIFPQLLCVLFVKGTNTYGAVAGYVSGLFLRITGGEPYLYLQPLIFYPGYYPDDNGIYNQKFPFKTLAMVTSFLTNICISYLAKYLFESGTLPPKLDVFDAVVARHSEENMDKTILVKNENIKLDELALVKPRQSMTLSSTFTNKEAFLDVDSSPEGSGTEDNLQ

inhibition, inactive:
CC(C)(C)Nc1nc(Cl)nc(N(C#N)CN2C(=O)c3ccccc3S2(=O)=O)n1 54.5%
Cc1ccc(SC(CC(=O)c2ccc(C(C)(C)C)cc2)C(=O)O)cc1 (stereo not drawn) 48.9%
COc1ccc(N(CCCN2C(=O)c3cccc4cccc(c34)C2=O)C(=O)c2ccncc2)cc1 27.8%
O=C(O)c1ccc(/C=C2\SC(=S)N(NC(=O)c3ccc(Br)cc3)C2=O)cc1 47.5%
O=C(NN1C(=O)/C(=C/c2cccc(O)c2)SC1=S)c1ccccc1O 10.2%
CC1CC(C)(C)N(C(=O)CN2C(=O)c3ccccc3C2=O)c2ccccc21 (stereo not drawn) 35.4%
COc1ccc(OCC(=O)N/N=C/C=C/c2ccccc2)cc1 -4.13%
Oc1c(Br)cc(/C=N/NC(=S)NCc2ccco2)cc1Br 25.4%
CCCOc1ccc(C(=O)NNC(=S)NC(=O)c2ccccc2)cc1 23.4%
COc1ccc(C(=O)NNC(=S)NC(=O)c2ccccc2)cc1 29.4%
CC(C)(C)N/N=C/c1cc(Cl)cc([N+](=O)[O-])c1O 54.1%
CCOC(=O)c1ccc2c(c1)[nH]c(=S)n2CC 36%
CCCCn1c(=O)n(Cc2cccc(F)c2)c(=O)c2c1ncn2Cc1ccco1 68.1%
N#Cc1nc(Cc2cccc3ccccc23)oc1N1CCOCC1 30.9%
O=C(Cn1ncc2c3ccccc3n(Cc3ccccc3)c2c1=O)NCCCN1CCOCC1 51.5%
Cc1ccccc1-n1nnnc1Sc1nnnn1-c1ccccc1 29.9%
Oc1cccc(-n2nnnc2SCc2ccccc2F)c1 32.2%
COc1ccc(Cl)cc1NC(=O)C[n+]1cccc(C)c1 61.8%
C=Cn1cc[n+](CC(=O)c2ccc(Cl)cc2)c1 48.6%
C=Cn1cc[n+](CC(=O)c2ccc(Cl)c(Cl)c2)c1 47.2%
O=[N+]([O-])c1cc([N+](=O)[O-])c2c(=Nc3ccccc3)n(-c3ccccc3)n(O)c2c1 11.3%
CCCNC(=O)c1ccc(COc2ccc(C)cc2)o1 34.9%
Cc1ccc(C(=O)CCC(=O)NC2CCCC(C)C2C)cc1 (stereo not drawn) 31.5%
CC1CCC(NC(=O)c2ccc(CS(=O)(=O)Cc3ccccc3F)o2)CC1 (stereo not drawn) 68.8%
Cc1ccccc1OC(C)C(=O)Nc1ccc(S(=O)(=O)Nc2nccs2)cc1 (stereo not drawn) 43.2%
CCC(Oc1ccc(C)cc1)C(=O)Nc1ccc(S(=O)(=O)Nc2nccs2)cc1 (stereo not drawn) 68.2%
O=C(Nc1ccccc1OC(F)F)c1cccc(S(=O)(=O)N2CCCC2)c1 15.9%
CC(NCc1ccc(F)cc1)C(=O)Nc1cc(S(=O)(=O)N2CCCCC2)ccc1Cl (stereo not drawn) 18.6%
Cc1cc(C)n2nc(SCc3cccc(S(=O)(=O)N(C)C)c3)nc2n1 36.9%
CCOC(=O)C1CCCN(C(=O)Cc2c(F)cccc2Cl)C1 (stereo not drawn) 9.71%
CSc1ccc(C(=O)C2CCCN(C(=O)c3nonc3C)C2)cc1 (stereo not drawn) 30.4%
Cc1ccc(SCC2(O)CCN(C(=O)c3ccc(Cl)cc3)CC2)cc1 14.9%
O=C(Cc1ccccc1F)c1ccc(O)cc1O 51.5%
O=c1c2ccccc2nc(-c2ccccc2)n1Cc1ccco1 22.4%
Cc1sc(NC(=O)c2ccco2)nc1-c1ccccc1 57.1%
CC1CCCCN1C(=O)c1ccc(C(=O)Nc2ccc(F)cc2)cc1 (stereo not drawn) 50.5%
O=C(CCc1ccccc1)NNC(=S)NC(=O)c1ccc(Cl)cc1 27.5%
COc1cccc(N2C(=O)N(c3ccccc3)C3CS(=O)(=O)CC32)c1 (stereo not drawn) 23.3%
CCCCCn1c(=O)[nH]c2cc(C(=O)NCCCN3CCCCC3CC)ccc2c1=O (stereo not drawn) 58.5%
CCN(CC)CCCN1C=C2C(=O)C(C)(OC(=O)CCC(=O)OC)C(=O)C=C2C=C1C1CC1 (stereo not drawn) 59.8%
CC(Oc1ccc2ccccc2c1)C(=O)NNC(=S)NC(=O)c1ccco1 (stereo not drawn) 21.3%
Cc1ccc(OCC(=O)NNC(=S)NC(=O)C(C)(C)C)c(Br)c1 49.2%
CCCCCc1cc(=O)oc2c(C(CCN3CCCCC3)c3cc(OC)c(OC)c(OC)c3)c(OC)cc(OC)c12 (stereo not drawn) 64.2%
COc1cc(CN(C)Cc2cc(=O)n3ccsc3n2)ccc1OC(F)F 20.5%
COc1ccc(CNC(=O)[C@H](C)NC(=O)N2CCn3c2nc2ccccc23)cc1 45.6%
O=C(Cn1nc(C(F)(F)F)c2c1CCC2)NCc1ccc(F)cc1 29.8%
O=C(O)CN1C(=O)/C(=C/C=C/c2ccccc2)SC1=S 43%
CC(=O)NC(CC(=O)NCCN1C(=O)S/C(=C\c2ccccc2)C1=O)c1ccccc1 (stereo not drawn) 41.9%
CC(/C=C1\NC(=S)NC1=O)=C\c1ccccc1 14.5%
CN1CCN(C(=O)CCN2C(=O)/C(=C/c3cccc(Br)c3)SC2=S)CC1 38.4%
COc1ccc(/C=C2/SC(=S)N(CCCC(=O)N3CCN(C)CC3)C2=O)cc1 30.2%
CN1CCN(C(=O)CCN2C(=O)S/C(=C/c3ccc(Cl)cc3)C2=O)CC1 50.5%
CCC(C(=O)N1CCOCC1)n1c(C(=O)OC)cc2occc21 (stereo not drawn) 11.2%
C=CCn1c(SCC(=O)NC(=O)NC2CCCC2)nnc1C1CCCCC1 22.3%
Cc1nc(SCC(=O)NC(=O)NCc2ccccc2)nc(C)c1C 27.6%
CC(=O)Nc1cccc(C(=O)OC(C)C(=O)Nc2ccc(S(=O)(=O)N3CCCC3)cc2)c1 (stereo not drawn) 48.4%
CC(=O)Nc1cc(NC(C)=O)cc(C(=O)OC(C)C(=O)Nc2ccc(S(=O)(=O)N3CCCC3)cc2)c1 (stereo not drawn) 55.2%
CN(c1cccc(NC(=O)Nc2cccc(Cl)c2)c1)S(C)(=O)=O 39.9%
CC1CCC(NC(=O)CCn2ccc3cc(S(=O)(=O)N4CCCC4)ccc32)CC1 (stereo not drawn) 51.3%
CC1CCCCC1NC(=O)c1ccc2c(c1)[nH]c(=O)n2C1CCCC1 (stereo not drawn) 58.6%
Cc1cc(C)n2c(SCC(=O)NC3CCCCC3C)nnc2n1 (stereo not drawn) 2.51%
Cc1ccc(S(=O)(=O)N2CCCCC2)cc1NC(=O)CSc1nncn1-c1ccccc1 63.5%
CCCc1nc2oc3c(NCC4CCCO4)ncnc3c2c2c1COC(C)(C)C2 (stereo not drawn) 65.7%
CCCN(CCC)Cc1c(C(=O)N/N=C/C(C)=C\c2ccco2)nnn1-c1nonc1N 32.6%
COc1ccccc1C(=O)NC1CCN(C(=S)NCCc2ccccc2)CC1 26.5%
COc1ccc(OCC(O)Cn2c(=N)n(Cc3ccccc3)c3ccccc32)cc1 (stereo not drawn) 70.1%
Cc1ccc(OCC(O)Cn2c(=N)n(Cc3ccccc3)c3ccccc32)cc1 (stereo not drawn) 70.7%
Cc1ccc(/C=C2\SC(=S)N(c3c(C)n(C)n(-c4ccccc4)c3=O)C2=O)cc1 46.4%

Reference: PubChem BioAssay AID504840 (Johns Hopkins Ion Channel Center, 2011)
